Results on 60 compounds are retold here after PubChem BioAssay AID371 (SRMLSC, 2006).

The campaign covered roughly 3,300 compounds. About 280 (8.5%) were called active.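 How the source made its calls: active means mean growth inhibition over the two runs of 50% or more; inactive means mean growth inhibition under 50%.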 What follows is part of a selection rich in actives, with near analogues and random picks from the rest.

The experiment is described as follows: A549 NSCLC cell proliferation inhibitors – ATP luminescence, human non-small cell lung line, primary screen (AID 371).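 Further: compound exposure lasted 72 h before the ATP read; 0% = untreated cell signal and 100% = no luminescence left.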 The note with it: at 10 µM, hits give high values.
On to `CC1(C)Cc2c(C#N)c(N3CCN(C(=O)c4ccco4)CC3)nc(-c3ccco3)c2CS1`, for which the growth inhibition was 50.1% (active).
In the case of `Cc1cc(O)ccc1-c1cnc2ccccc2n1` it was 13% (inactive); in that of `COc1cc(-c2nn3c(-c4ccco4)nnc3s2)cc(OC)c1OC`, 0.05% (inactive).
In the case of `Cc1oc2cc(O)cc(C)c2c(=O)c1-c1cnn(-c2ccccc2)c1` it was 59% (active); in that of `CC1(C)Cc2c(c(N3CCOCC3)nc3snc(Br)c23)CO1`, 16% (inactive); in that of `COc1ccc(N2C(=O)CC(N(Cc3ccc(S(N)(=O)=O)cc3)C(C)=O)C2=O)cc1` (stereo not given), 0.97% (inactive).
With `N#CC(C#N)C(c1ccsc1)c1c(-c2ccccc2)[nH][nH]c1=O` (stereo not given), the growth inhibition is 7.27% (inactive).
In the case of `CCNC(=O)N(C(=O)NCC)n1c(C)nnc1C` it was -3.85% (inactive); in that of `Cc1cc(/C(O)=C2\C(=O)C(=O)N(CCN(C)C)C2c2ccncc2)ccc1OCc1ccccc1` (stereo not given), 2.4% (inactive); in that of `COc1cccc(-c2nc(NC(C)C)c3ccccc3n2)c1O`, 77.9% (active).
In the case of `CC(CN1c2ccccc2Sc2ccccc21)N(C)C` (stereo not given) it was 25.9% (inactive); in that of `Cc1cc(C)cc(-n2c3nc4ccccc4nc3c3c(=O)n(Cc4ccco4)cnc32)c1`, 72.2% (active); in that of `COc1ccccc1C(=O)N1CCN(Cc2ccc3c(c2)OCO3)CC1`, 8.7% (inactive).
Turning to `CCN1CCc2c(C#N)c(N3CCOCC3)nc(NCCO)c2C1`, the growth inhibition was 6.84% (inactive).
In the case of `COc1ccc(Nc2cc(C)nc(-n3nc(C)cc3C)n2)cc1` it was 66.2% (active); in that of `COC(=O)c1ccc(N2C(=O)CC(N3CCN(C(=O)c4ccco4)CC3)C2=O)cc1` (stereo not given), -5.76% (inactive); in that of `Nc1ncnc2nc(SCc3ccccc3)[nH]c12`, 13.6% (inactive).
On to `CCC(C(=O)OCCN(CC)CC)c1ccccc1` (stereo not given), for which the growth inhibition was 5.51% (inactive).
Under `CCC(=O)Oc1oc(-c2ccccc2)nc1C=Nc1ccccc1OC` stands 48.5% (inactive); under `COc1ccc(C(=O)CCN2CCCCCC2)cc1`, 2.68% (inactive); under `CCCSc1nnc(NC(=O)Nc2ccccc2)s1`, 45.3% (inactive).
In the case of `O=C(c1ccccc1F)N1CCC(N2CCCCCC2)CC1` it was 2.62% (inactive).
In the case of `CCc1nc(N2CCN(C(=O)c3ccccc3)CC2)c(C#N)c2c1COC(C)(C)C2` it was 36.6% (inactive); in that of `CN(C)CCCN1c2ccccc2Sc2ccc(C(F)(F)F)cc21`, 90.7% (active); in that of `Cc1c(O)c(CN2CCCC2)cc2c1oc(=O)c1ccccc12`, 9.98% (inactive).
As for `Cc1ccc2c(=O)c(CN(C)C3CCN(C)CC3)c(C)[nH]c2c1C`, the growth inhibition is 5.56% (inactive).
For the compound `CCOC(=O)COc1nc(N(C)C)nc(N(C)C)n1`, the growth inhibition is -5.85% (inactive).
Under `CCC1CCCCN1c1nc(-c2ccncc2)nc2ccccc12` (stereo not given) stands 74.9% (active); under `CCCOc1cc(CN2CCCCC2)cc(C(C)=O)c1`, 5.4% (inactive).
Under `COc1ccc(N/C(=N\c2nc(C)cc(C)n2)NC(=O)C(C)C)cc1OC` stands 7.92% (inactive); under `COCCCNC(=O)c1c(N)n(/N=C/c2cccnc2)c2nc3ccccc3nc12`, 4.43% (inactive).
In the case of `CCOC(=O)c1ccc(N2C(=O)CC(Sc3nnc(C)s3)C2=O)cc1` (stereo not given) it was -4.68% (inactive); in that of `CC(=O)NC1(C(F)(F)F)C(=O)Nc2c1c(=O)n(C)c(=O)n2C` (stereo not given), 0.54% (inactive); in that of `Fc1ccccc1-c1nc(N2CCCCC2)c2ccccc2n1`, 47.5% (inactive).
For `CC1CCN(c2[nH]c(=S)c(C#N)c3c2CCCC3)CC1`, the growth inhibition is 56% (active).
Under `CCCSc1nnc2n(Cc3ccccc3)c(=O)c3c4c(sc3n12)CCC4` stands 13.6% (inactive); under `COc1cccc2c(=O)c(SC(F)(F)C(F)C(F)(F)F)c(C)[nH]c12` (stereo not given), 46.7% (inactive).
Take `CC(C)OCCCNc1ncnc2c1cnn2-c1ccccc1`: the growth inhibition is 35.1% (inactive).
With `N/C(=N\c1nc2ccccc2o1)NC(=O)c1ccccc1NC(=O)c1ccccc1`, the growth inhibition is 69.5% (active).
On to `Cc1cn([C@H]2C[C@H](N=[N+]=[N-])[C@@H](CO)O2)c(=O)[nH]c1=O`, for which the growth inhibition is 7.02% (inactive).
In the case of `CC(=O)Nc1n[nH]c(S(=O)(=O)Cc2ccc(Cl)cc2Cl)n1` it was -13.6% (inactive).
Under `CCOC(=O)C1=C(N)N2C(=O)CSC2=C(C(=O)OC)C1` stands -0.01% (inactive); under `CN(C)CC(O)COc1ccc(C(C)(C)c2ccc(OCC(O)CN(C)C)cc2)cc1` (stereo not given), 89.2% (active).
For the compound `CCNc1nc(Oc2ccccc2)nc(OC(C)C(=O)OCC)n1` (stereo not given), the growth inhibition was -2.75% (inactive).
In the case of `CCOC(=O)c1[nH]c2ccc(Br)cc2c1NC(=O)CNC` it was 15.7% (inactive).
Under `CCOC(=O)c1[nH]c2cc3c(cc2c1NC(=O)CN1CC(C)CC(C)C1)OCO3` (stereo not given) stands 6.05% (inactive); under `COc1cc(C2C(C#N)=C(N)Oc3cc(N)ccc32)cc(OC)c1OC` (stereo not given), 51.6% (active); under `CC1(C)C2CCC1(C)C(NC(=O)CCN1CCCCC1)C2` (stereo not given), 7.81% (inactive).
Under `C=CCOn1c(=O)c(-c2ccc(OC)cc2)[n+]([O-])c2ccccc21` stands 0.35% (inactive); under `CCN(CC)CCN1C(=O)C(=O)/C(=C(/O)c2ccc(OC)cc2)C1c1ccco1` (stereo not given), 2.24% (inactive).
For the compound `Cc1nnc2n(-c3ccccc3)c(=O)c3c4c(sc3n12)COC(C)(C)C4`, the growth inhibition was -0.59% (inactive).
Under `Cc1cc(=O)oc(C)c1C(=O)NCCN1CCOCC1` stands -2.84% (inactive).
Under `CC(C)Cn1cnc2c(c1=O)c1nc3ccccc3nc1n2Cc1ccc2c(c1)OCO2` stands 12.6% (inactive); under `CC1CC(C(F)(F)F)n2ncnc2N1` (stereo not given), 2.4% (inactive); under `c1ccc(-c2nc(NCC3CCCO3)c3ccccc3n2)nc1` (stereo not given), 60.2% (active).
Take `C=C(C)CSc1nnc2n(C)c(=O)c3c4c(sc3n12)CCC4`: the growth inhibition was 20.2% (inactive).
On to `COC(=O)c1[nH]c2cc(OC)ccc2c1NC(=O)CN1CCN(c2cccc(C)c2)C(C)C1` (stereo not given), for which the growth inhibition is 68% (active).
As for `Cn1c(=O)c2c(nc(NCc3ccco3)n2Cc2ccccc2Cl)n(C)c1=O`, the growth inhibition is 2.6% (inactive).
In the case of `COc1cc(C2CC(C(F)(F)F)n3ncc(C(=O)O)c3N2)cc(OC)c1OC` (stereo not given) it was 2.64% (inactive); in that of `COc1cccc(-c2nc(N3CCN(Cc4ccccc4)CC3)c3ccccc3n2)c1O`, 6.86% (inactive).
